Experimental data taken from PubChem BioAssay (NCI).
The panel holds about 83,000 compounds, 20% with a hit somewhere; the sample as a whole holds those more often.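 Activity criterion: percent growth below 10, measured after cells in 96-well plates were exposed to a single compound concentration for 48 hours.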 Unmarked numbers belong to inactive results. Active and inactive are the calls of the source.

Key:
Test in all cases: NCI-60 one-dose screen, 48 h (100 = growth as untreated, 0 = no growth, -100 = all killed)
Details in all cases: 10 µM unless noted
NCI-H23 lung = test system: NCI-H23 lung
NCI-H226 lung = test system: NCI-H226 lung
NCI-H322M lung = test system: NCI-H322M lung
HOP-62 NSCLC = test system: HOP-62 NSCLC
NCI-H460 lung = test system: NCI-H460 lung
HOP-92 NSCLC = test system: HOP-92 NSCLC
786-0 renal = test system: 786-0 renal
COLO 205 colon = test system: COLO 205 colon
DU-145 prostate = test system: DU-145 prostate
K-562 leukemia = test system: K-562 leukemia
MALME-3M melanoma = test system: MALME-3M melanoma
RXF 393 renal = test system: RXF 393 renal
SF-268 CNS = test system: SF-268 CNS
SF-295 CNS = test system: SF-295 CNS
SF-539 CNS = test system: SF-539 CNS
M14 melanoma = test system: M14 melanoma
A549/ATCC NSCLC = test system: A549/ATCC NSCLC
MDA-MB-231 breast = test system: MDA-MB-231 breast
UACC-257 melanoma = test system: UACC-257 melanoma
NCI-H522 lung = test system: NCI-H522 lung

NNc1ccc(S(N)(=O)=O)cc1
growth (NCI-H23 lung): 90.7%
growth (NCI-H226 lung): 93.7%
growth (NCI-H322M lung): 110%
growth (HOP-62 NSCLC): 91.2%
growth (NCI-H460 lung): 107%
growth (HOP-92 NSCLC): 85.3%
growth (786-0 renal): 103%
growth (COLO 205 colon): 105%
growth (DU-145 prostate): 121%
growth (K-562 leukemia): 109%
growth (MALME-3M melanoma): 104%
growth (RXF 393 renal): 105%
growth (SF-268 CNS): 108%
growth (SF-295 CNS): 105%
growth (SF-539 CNS): 98.6%
growth (M14 melanoma): 101%

O=C(CCCN1CCC(O)(c2ccc(Br)cc2)CC1)c1ccc(F)cc1
growth (NCI-H23 lung): 68.3%
growth (NCI-H226 lung): 99.5%
growth (NCI-H322M lung): 81.8%
growth (HOP-62 NSCLC): 64.3%
growth (NCI-H460 lung): 76.8%
growth (HOP-92 NSCLC): 98.9%
growth (A549/ATCC NSCLC): 73.5%
growth (786-0 renal): 69%
growth (MALME-3M melanoma): 86.8%
growth (MDA-MB-231 breast): 40.7%
growth (RXF 393 renal): 49.8%
growth (SF-268 CNS): 83.4%
growth (SF-295 CNS): 54.7%
growth (SF-539 CNS): 77.8%
growth (UACC-257 melanoma): -21.9% (active)
growth (M14 melanoma): 18.6%

Cc1cc2nc(CN)[nH]c2cc1C
growth (NCI-H23 lung): 103%
growth (NCI-H226 lung): 105%
growth (NCI-H322M lung): 107%
growth (HOP-62 NSCLC): 98.9%
growth (NCI-H460 lung): 103%
growth (HOP-92 NSCLC): 84%
growth (786-0 renal): 97.4%
growth (COLO 205 colon): 104%
growth (DU-145 prostate): 106%
growth (K-562 leukemia): 102%
growth (MALME-3M melanoma): 104%
growth (MDA-MB-231 breast): 117%
growth (RXF 393 renal): 107%
growth (SF-268 CNS): 106%
growth (SF-295 CNS): 98.1%
growth (SF-539 CNS): 106%
growth (M14 melanoma): 99.9%

Cc1csc(N/N=C/c2ccncc2)n1
growth (NCI-H23 lung): 100%
growth (NCI-H226 lung): 95.9%
growth (NCI-H322M lung): 109%
growth (HOP-62 NSCLC): 99.1%
growth (NCI-H460 lung): 101%
growth (NCI-H522 lung): 72.9%
growth (A549/ATCC NSCLC): 68.8%
growth (786-0 renal): 88.4%
growth (COLO 205 colon): 107%
growth (DU-145 prostate): 108%
growth (K-562 leukemia): 94.1%
growth (MALME-3M melanoma): 117%
growth (MDA-MB-231 breast): 102%
growth (RXF 393 renal): 99.5%
growth (SF-268 CNS): 114%
growth (SF-295 CNS): 108%
growth (SF-539 CNS): 106%
growth (UACC-257 melanoma): 78.1%
growth (M14 melanoma): 100%

CCN(CC)CCNC(=O)n1cc(-c2ccncc2)c(-c2ccc(Cl)c(OC)c2)n1
growth (NCI-H23 lung): 98%
growth (NCI-H226 lung): 61.5%
growth (NCI-H322M lung): 118%
growth (HOP-62 NSCLC): 66.8%
growth (NCI-H460 lung): 104%
growth (NCI-H522 lung): 81.9%
growth (A549/ATCC NSCLC): 77.5%
growth (786-0 renal): 72%
growth (COLO 205 colon): 70.1%
growth (DU-145 prostate): 97.8%
growth (K-562 leukemia): 85.9%
growth (MALME-3M melanoma): 114%
growth (MDA-MB-231 breast): 79.5%
growth (RXF 393 renal): 85.3%
growth (SF-268 CNS): 67.9%
growth (SF-295 CNS): 97.7%
growth (SF-539 CNS): 75%
growth (UACC-257 melanoma): 93.1%
growth (M14 melanoma): 78.6%

O=C(/C=C/c1ccco1)c1ccccc1O
growth (NCI-H23 lung): 93.5%
growth (NCI-H226 lung): 99.6%
growth (NCI-H322M lung): 105%
growth (HOP-62 NSCLC): 109%
growth (NCI-H460 lung): 108%
growth (NCI-H522 lung): 88.3%
growth (A549/ATCC NSCLC): 101%
growth (786-0 renal): 96.8%
growth (COLO 205 colon): 119%
growth (DU-145 prostate): 108%
growth (K-562 leukemia): 117%
growth (MALME-3M melanoma): 121%
growth (MDA-MB-231 breast): 111%
growth (RXF 393 renal): 92.4%
growth (SF-268 CNS): 99.4%
growth (SF-295 CNS): 110%
growth (SF-539 CNS): 98.2%
growth (UACC-257 melanoma): 112%
growth (M14 melanoma): 105%

O=C(Cc1ccc([N+](=O)[O-])cc1)Oc1ccccc1
growth (NCI-H23 lung): 109%
growth (NCI-H226 lung): 111%
growth (NCI-H322M lung): 103%
growth (HOP-62 NSCLC): 102%
growth (NCI-H460 lung): 114%
growth (NCI-H522 lung): 97.2%
growth (A549/ATCC NSCLC): 111%
growth (786-0 renal): 104%
growth (COLO 205 colon): 109%
growth (DU-145 prostate): 129%
growth (K-562 leukemia): 104%
growth (MALME-3M melanoma): 146%
growth (MDA-MB-231 breast): 108%
growth (RXF 393 renal): 122%
growth (SF-268 CNS): 111%
growth (SF-295 CNS): 121%
growth (SF-539 CNS): 105%
growth (UACC-257 melanoma): 110%
growth (M14 melanoma): 106%

CC1CCCN(CCCCOc2ccc(-c3ccc(C#N)cc3)cc2)C1 (stereo not drawn)
growth (NCI-H23 lung): 82.6%
growth (NCI-H226 lung): 93.4%
growth (NCI-H322M lung): 99.9%
growth (HOP-62 NSCLC): 97.7%
growth (NCI-H460 lung): 99.1%
growth (NCI-H522 lung): 59.6%
growth (A549/ATCC NSCLC): 60.2%
growth (786-0 renal): 90.1%
growth (COLO 205 colon): 75.1%
growth (DU-145 prostate): 101%
growth (K-562 leukemia): 62%
growth (MALME-3M melanoma): 120%
growth (MDA-MB-231 breast): 84.6%
growth (RXF 393 renal): 94.6%
growth (SF-268 CNS): 92.5%
growth (SF-295 CNS): 94.6%
growth (SF-539 CNS): 98.4%
growth (UACC-257 melanoma): 66.6%
growth (M14 melanoma): 83.2%

COc1cc(C2CC(c3cccc(Nc4ccnc5cc(Cl)ccc45)c3)=NN2C=O)cc(OC)c1OC (stereo not drawn)
growth (NCI-H23 lung): 4.02% (active)
growth (NCI-H226 lung): 2.98% (active)
growth (NCI-H322M lung): 32.5%
growth (HOP-62 NSCLC): 1.34% (active)
growth (NCI-H460 lung): 7.22% (active)
growth (NCI-H522 lung): -4.52% (active)
growth (A549/ATCC NSCLC): 18.4%
growth (786-0 renal): 11.3%
growth (COLO 205 colon): -22.6% (active)
growth (DU-145 prostate): -2.32% (active)
growth (K-562 leukemia): 19.4%
growth (MALME-3M melanoma): -5.46% (active)
growth (MDA-MB-231 breast): 6.76% (active)
growth (RXF 393 renal): -25.1% (active)
growth (SF-268 CNS): 25.3%
growth (SF-295 CNS): -11.6% (active)
growth (SF-539 CNS): -26.3% (active)
growth (UACC-257 melanoma): 37.6%
growth (M14 melanoma): -26.7% (active)
